Assay outcomes from PubChem.
15-hLO-2 inh = inhibitors of human 15-lipoxygenase 2 (ALOX15B); O15296; purified 15hLO-2, xylenol orange hydroperoxide absorbance; Potency, µM (series often up to 57.1 µM), for the others: at the highest dose activity change, negative = inhibition, hits mostly inhibitors; 110,000 tested, 0.56% active; note: potency is the fitted concentration of half-maximal effect; nearly all actives have a fitted effect of over 60% in size
Target sequence (O15296 whole entry, looked up): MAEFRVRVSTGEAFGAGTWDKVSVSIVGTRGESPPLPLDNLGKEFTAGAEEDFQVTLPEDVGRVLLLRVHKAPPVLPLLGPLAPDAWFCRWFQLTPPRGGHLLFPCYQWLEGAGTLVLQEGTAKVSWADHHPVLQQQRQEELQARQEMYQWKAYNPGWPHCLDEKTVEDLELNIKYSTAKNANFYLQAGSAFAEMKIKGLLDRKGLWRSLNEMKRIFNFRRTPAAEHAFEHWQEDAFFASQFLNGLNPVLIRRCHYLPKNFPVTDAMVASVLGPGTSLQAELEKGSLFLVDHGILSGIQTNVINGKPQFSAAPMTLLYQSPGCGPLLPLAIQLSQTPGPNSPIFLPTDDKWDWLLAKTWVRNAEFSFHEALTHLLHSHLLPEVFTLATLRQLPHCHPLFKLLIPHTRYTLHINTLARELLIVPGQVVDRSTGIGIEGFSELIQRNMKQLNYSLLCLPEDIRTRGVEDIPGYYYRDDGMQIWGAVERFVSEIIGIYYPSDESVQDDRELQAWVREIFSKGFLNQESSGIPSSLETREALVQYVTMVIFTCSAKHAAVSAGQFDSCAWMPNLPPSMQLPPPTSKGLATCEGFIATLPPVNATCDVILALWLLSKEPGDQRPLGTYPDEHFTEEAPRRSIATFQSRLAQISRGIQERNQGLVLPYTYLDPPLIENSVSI
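Enzyme 50 nM, AA 45 uM, 25 mM Hepes pH 7.5 + 0.01% Triton X-100; cpd preinc 15 min RT, rxn 90 min RT; stop/detect with 200 uM XO + 300 uM Fe(II) in 50 mM H2SO4, 30 min; A573/A405.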
IMPase Li inh = membrane-permeable IMPase blocker, potentiated with lithium; Potency, µM (doses to about 59.4 µM), for the others: at the highest dose activity, negative = IMPase inhibition, usual class: inhibitors; 210,000 tested, 0.35% active; AID 1457; CHO-M1 cells, IP1 TR-FRET (IP-One), carbachol + lithium;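 note: IP1 builds up when IMPase is blocked and the TR-FRET signal falls; potency is the fitted concentration of half-maximal effect; plate controls were basal vehicle for no effect and high inhibitor control for full effect; nearly all actives have a fitted effect of over 50% in size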
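Concentration–response in CHO-M1 cells, lithium-potentiated; 30 min at 37C. IP1 detected by competitive TR-FRET after 10 min lysis at RT. Hill-fitted AC50.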
PNC assembly inh = blocks assembly of the perinucleolar compartment. PC3M PTB-GFP, PNC prevalence imaging, 16 h; stronger effect = lower value. activity change (PNC), negative = inhibition, % at 10 µM. 140,000 tested, 3.1% active;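 active = readout at or below -70, meaning at least 70% loss of cells showing the perinucleolar compartment, a nuclear body marking cancer cells; inconclusive = readout between -30 and a set limit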;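 note: plate controls were DMSO wells for no effect and camptothecin positive control wells for full effect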
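Compounds are pinned in duplicate onto adhered PC3M cells stably expressing GFP-tagged PTB and incubated 16 h at 37 C. Cells are then fixed, nuclei stained with Hoechst, and PNC-positive cells counted.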
12-hLO inh = inhibitors of human 12-lipoxygenase (ALOX12); purified 12-hLO, xylenol orange hydroperoxide absorbance; P18054; Potency, µM (doses to about 57.1 µM), inactives show at the top dose activity change, negative = inhibition, usual class: inhibitors; AID 1452; 150,000 tested, 0.12% active; note: potency is the fitted concentration of half-maximal effect; nearly all actives have a fitted effect of over 55% in size
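Xylenol orange chromogenic assay: hydroperoxide from 12hLO oxidises Fe(II), giving red-shifted Fe(III)-XO absorbance. Conditions: 150 nM enzyme, 40 uM arachidonic acid, 25 mM Hepes pH 7.0, 0.01% Triton X-100, 30 min, room temperature.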
IMPase inh = cell-permeable inhibitors of inositol monophosphatase (IMPase) | CHO-M1 cells, IP1 accumulation, HTRF TR-FRET ratio | inhibition (IP1 accumulation), % at 46.1 µM | 120,000 tested, under 10 active | AID 901; active = well fitted curve in the direction sought with a large enough effect in the signal ratio, not every such curve was filed as active; inconclusive = small, poorly fitted or top-dose-only effect, or a change in a side signal; inactive = no such curve, though single readings can be large or run the other way; the % refers to the signal ratio;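 note: cells stimulated with carbachol in lithium chloride buffer; plate controls were DMSO basal wells for no effect and reference inhibitor wells for full effect; higher means more IMPase inhibition seen as more IP1 and lower FRET ratio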
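The IP-One HTRF competitive assay in carbachol-stimulated CHO-M1 cells quantifies cellular IP1. Compounds spanned up to 46 uM final, and activity is expressed as AC50 from concentration-response fits of the ratio and donor data.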
* marks the source's active call; other numbers are inactive results; ? = inconclusive; . = not tested or not shown; [ ] = another dose, or the depositor's remark. Shown is part of a subset that was picked to be rich in hits. Unless noted, calls come from the whole dose curve; as a rule, active = well fitted curve in the direction sought with a large enough effect; inconclusive = small, poorly fitted or top-dose-only effect, or another doubt; inactive = no such curve, though single readings can be large; an effect the other way counts as inactive or inconclusive. Unless noted, % is set by controls: 0 for no effect and ±100 for the full control effect.

SMILES | 15-hLO-2 inh | IMPase Li inh | PNC assembly inh | 12-hLO inh | IMPase inh
Cc1ccc(NC(=O)CSC2=C(C#N)C(c3ccc4c(c3)OCO4)CC(=O)N2)cc1C (stereo not given) | . | 8% | -100* | -2% | -4
CCN(CC)Cc1c(O)ccc2c(-c3ccccc3)cc(=O)oc12 | 3% | -7%[38.3 µM] | -118* | -2% | -12
CN(C)S(=O)(=O)c1ccc(/C(O)=C2/C(=O)C(=O)N(Cc3cccnc3)C2c2cccs2)cc1 (stereo not given) | . | -14% | . | . | .
COC(=O)c1c(NC(=O)CCCOc2ccccc2C)sc2c1CCC2 | . | . | . | . | -8
CCN(C(=O)COC(=O)CNC(=O)c1ccc(C)c(C)c1)C1CCS(=O)(=O)C1 (stereo not given) | . | -9% | -121* | -6% | .
Cc1ccc(S(=O)(=O)c2ccc(Cl)cc2)cc1S(=O)(=O)NC(C)C(=O)O (stereo not given) | . | -3% | -90* | -4% | .
COc1ccc(-c2nc3n(n2)C(c2ccccc2OC)C(C(=O)Nc2cccnc2)=C(C)N3)cc1 (stereo not given) | . | . | . | . | -2
CC(=O)OCC(=O)NCC(=O)c1c[nH]c2ccccc12 | . | 10% | -100* | -1% | .
CC1CCN(C(=S)NCCc2ccccc2)CC1 | -4% | 27%[38.3 µM] | 17 | 1% | -3
O=C(Oc1ccccc1)N1CCC[C@@]2(CCN(c3ccccc3)C2)C1 | -17% | 3% | . | -16% | .
O=c1c2cnn(-c3ccccc3)c2ncn1Cc1cccc(Cl)c1 | 4% | 20%[38.3 µM] | -108* | -3% | 7
CCCCC(=O)Nc1sc(C(=O)N(CC)CC)c(C)c1C(=O)OC | . | 7% | -100* | -4% | 1
CC(C)(C)c1ccc(C(=O)N2CCC(=O)N([C@H](COCc3ccc(Cl)cc3)Cc3ccccc3)CC2)cc1 | 16%[0.0915 µM] | 5% | . | -3%[0.00818 µM] | .
Nc1ccc(-c2cnc(-c3ccc(N)cc3)nc2)cc1 | -1% | -10%[38.3 µM] | -123* | -5% | -5
Cc1ccc(S(=O)(=O)NCC(=O)OCC(=O)c2cccs2)cc1 | 3% | 1%[38.3 µM] | 12 | -3% | 0
CCn1c(-c2ccc(F)cc2)n[nH]c1=S | -10% | 26%[38.3 µM] | 14 | 2% | -13
CC(=O)Nc1cnc2ccccc2n1 | -4% | 19%[38.3 µM] | ? | -1% | -2
COc1ccc(-c2noc(CN(C)S(=O)(=O)c3ccc(Cl)cc3)n2)cc1OC | 6% | 31%[38.3 µM] | -92* | -6% | 6
Cn1c(=O)cc(NCc2ccccc2)[nH]c1=O | 7% | 8%[38.3 µM] | -91* | -5% | 10
Cc1ccc(-c2cc(-c3ccccc3)c3c(N)c(S(C)(=O)=O)sc3n2)cc1 | -15% | 10µM* | ? | -9% | -23
COc1ccc(NC(=S)NCCc2ccc(S(N)(=O)=O)cc2)c(OC)c1 | . | 0% | . | . | .
O=C(Cn1c(COc2ccccc2)nc2ccccc21)Nc1cc(Cl)cc(Cl)c1 | . | 6% | -100* | 2% | .
CSC(=[SH+])N=N/C(=C1/C=CC=CN1)c1ccccn1.[Cu][Br] | . | 6% | . | . | .
O=C(c1ccc2ccccc2n1)N1CCN(c2ccccc2O)CC1 | -10% | 2%[38.3 µM] | -96* | -7% | -3
COC(=O)[C@H](Cc1ccccc1)NC(=O)O[C@@H]1Cc2cc(OC)ccc2O[C@H]1c1cccc(OC)c1 | . | 42% | . | . | .
SMILES | 15-hLO-2 inh | IMPase Li inh | PNC assembly inh | 12-hLO inh | IMPase inh
O=C(Nc1ccccc1)c1ccc(Cc2nc3ccccc3[nH]2)cc1 | . | . | . | 0% | .
O=C1C2C3C=CC(C2C(=O)N1CN1CCOCC1)C1C2C(=O)N(CN4CCOCC4)C(=O)C2C31 (stereo not given) | -6%[11.4 µM] | -4% | . | 2%[11.4 µM] | .
Cc1onc(-c2c(F)cccc2Cl)c1C(=O)NCCO | . | -4% | . | . | .
O=C(Cl)c1cccc([N+](=O)[O-])c1 | -9% | 10% | . | -6% | .
Fc1ccc(CSc2nc3ncc(Br)cc3[nH]2)cc1 | -7% | 14µM* | 12 | 9% | 3
O=C(c1ccccc1Sc1ccc([N+](=O)[O-])cc1Cl)N1CCOCC1 | . | 10% | . | . | .
CS(=O)(=O)N(CC(=O)NCCc1ccccc1)c1cc(C(F)(F)F)ccc1Cl | . | . | . | . | -5
